The test is described as follows: A549 cell viability effects, profiling panel, calcein-AM fluorescence, 48 h, basal (AID 1162). Note: test concentration not given here. Particulars: higher = more signal.
For the compound `CCOc1cc(C(O)C2C=CC3C(=O)NC(=O)C3N2Nc2ccccn2)ccc1O` (stereo unspecified), the z-score was -0.773.

Turning to `Cc1cc(C)c(C(O)C2C=CC3C(=O)N(c4ccccc4)C(=O)C3N2Nc2ccccc2)c(C)c1` (stereo unspecified), the z-score was 0.479.

Take `CCCC=C(CCC)[C@@H](NS(=O)(=O)c1ccccc1)c1ccc(C(F)(F)F)cc1`: the z-score is -2.27.

On to `COCCCNC(=O)[C@@]1(Cc2ccccc2)COC(c2ccc(OCCCO)cc2)=N1`, for which the z-score was 0.654.

For `C[C@@]1([C@@H](NC(=O)c2cccs2)c2ccc(-c3ccccc3)cc2)C[C@H]1C1CCCCC1`, the z-score is -1.23.

For `COc1ccc(C#Cc2ccc3c(c2)[C@]2(C(=O)N3)[C@H](c3ccc(OCCO)cc3)N3[C@H](c4ccccc4)[C@H](c4ccccc4)OC(=O)[C@H]3[C@@H]2C(=O)N2CCN(c3ncccn3)CC2)cc1`, the z-score is -0.446.

As for `CC(C)C[C@@H]1NC(=O)[C@@H]2C[C@H](C(=O)NCc3ccc(F)cc3)[C@H](c3ccc(O)cc3)N2C1=O`, the z-score is 0.0054.

`CCCN1C(=O)[C@@H]2Cc3c([nH]c4ccccc34)[C@@H](c3cccc(O)c3)N2C1=O`: the z-score is -0.362.

Regarding `COC(=O)[C@@]1(Cc2ccc(OC)cc2)[C@H]2c3cc(C(=O)N4CCCC4)n(CCc4ccc(O)c(OC)c4)c3C[C@H]2CN1C(=O)c1ccccc1`, the z-score is -1.47.

As to `C=CC[C@]1(C(=O)NCC(O)CO)N=C(c2ccc(OCCCO)cc2)O[C@H]1c1ccccc1N=[N+]=[N-]` (stereo partly specified), the z-score is -0.402.

As for `COc1ccc([Si](C)(C)[C@@H]2[C@@H](CCO)O[C@]3(C(=O)N(Cc4ccc(N5C(=O)c6ccccc6Oc6ccccc65)cc4)c4ccccc43)[C@H]2C)cc1`, the z-score is -0.738.

Values taken from PubChem BioAssay.
